# GPR151 ag = activators of human GPR151, primary screen, cell-based, PathHunter beta-arrestin, luminescence. G-protein coupled receptor 151 (Homo sapiens), Q8TDV0. PathHunter beta-arrestin GPR151 cells. activation, % at 11.2 µM. 650,000 compounds, 1% hits. AID 1508602, 2020; in the data active = activation above about 4.9%;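 also: 0% = median of compound wells and 100% = cells with positive control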
# Target sequence (Q8TDV0 whole entry, looked up): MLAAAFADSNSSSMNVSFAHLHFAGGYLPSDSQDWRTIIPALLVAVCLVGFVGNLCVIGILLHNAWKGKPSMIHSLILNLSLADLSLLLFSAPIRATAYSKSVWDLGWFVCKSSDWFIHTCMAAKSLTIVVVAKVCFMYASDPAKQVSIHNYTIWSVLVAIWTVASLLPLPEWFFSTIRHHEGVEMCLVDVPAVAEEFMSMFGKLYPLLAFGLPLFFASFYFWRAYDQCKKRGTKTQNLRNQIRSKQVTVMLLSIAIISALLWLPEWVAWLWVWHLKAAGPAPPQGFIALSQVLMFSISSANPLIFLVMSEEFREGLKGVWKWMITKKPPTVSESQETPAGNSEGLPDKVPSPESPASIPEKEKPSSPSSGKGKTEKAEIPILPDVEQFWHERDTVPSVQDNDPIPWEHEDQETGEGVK
# TEAD-YAP inh = TEAD-YAP interaction inhibition, primary screen, TEAD-YAP interaction inhibitor project, luminescence, HEK-TIYL cells. inhibition, % at 9.12 µM. 640,000 compounds, 1.4% hits. TEAD-Gal4/YAP UAS-luciferase luminescence. AID 1259422, 2018; in the data active = inhibition above about 32%;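 also: 0% = median of test compound wells and 100% = reference inhibitor wells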
# FBW7 activator = FBW7 E3 ligase activators, primary screen, biochemical, AlphaScreen, human; F-box/WD repeat-containing protein 7 (Homo sapiens), Q969H0; AlphaScreen FBW7–phospho-cyclin E peptide binding, activator screen; normalized activity (activation), % at 26.1 µM; 650,000 compounds, 0.13% hits; AID 1259310, 2017; in the data active = normalized activity above about 1.9%;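 also: purified mutant Fbw7 with reduced substrate affinity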
# MITF inh = MITF inhibitors, primary screen, biochemical, AlphaScreen, human; Microphthalmia-associated transcription factor (Homo sapiens), O75030; AlphaScreen MITF homodimerization, bead proximity signal; inhibition, % at 2.6 µM; 650,000 compounds, 0.91% hits; AID 1259374, 2018; in the data active = inhibition above about 50%;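 also: 0% = vehicle wells with protein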
# Numbers without * were called inactive; ! = not confirmed by another sample. Most compounds without a hit are left out; they make up all but 3.4% or so of the library.
SMILES,GPR151 ag,TEAD-YAP inh,FBW7 activator,MITF inh
COc1ccc(C(F)(F)F)cc1N/C=C(\C#N)C(N)=S,0.3,2.2,0.0,15.3
CCCCC(=O)NC(c1ccc(N(C)C)cc1)c1ccc2cccnc2c1O (configuration not stated),-0.8,75.1*,-2.0,21.8
Cc1[nH]c2ccc(-c3nnc(SCC(=O)Nc4cccc([N+](=O)[O-])c4)n3-c3ccccc3)cc2c1C,0.7,2.1,2.4*,17.1
COc1ccc2cc3[n+](cc2c1OC)CCc1cc2c(cc1-3)OCO2,0.0,56.1*!,-0.2,2.4
O=C(CC1(O)C(=O)N(Cc2ccccc2)c2ccccc21)c1ccco1 (configuration not stated),1.6,-0.7,0.2,8.9
Cc1ccc(CC(=O)O/N=C(\N)c2ccc([N+](=O)[O-])cc2)cc1,0.0,11.2,0.3,4.8
Cc1ccc(/C=C2/SC(=S)N(CCCC(=O)O)C2=O)cc1,0.8,85.9*,-0.1,-4.1
CN(C)c1ccc(/C=N/Nc2cn[nH]c(=O)n2)cc1,-5.6,81.3*,-0.5,13.2
Cc1ccc2nc(-c3ccc(O)c(O)c3)cn2c1,-7.1,54.4*,0.0,0.4
CCCCOC(=O)c1c(C)c([N+](=O)[O-])c(C)[nH]c1=O,0.7,13.1,-0.1,4.8
CC1=CC(C)(C)N2C(=O)C3(C(C#N)=C(N)Oc4cc(C)oc(=O)c43)c3c(C)c(C)cc1c32 (configuration not stated),-1.0,9.5,0.9,25.1
Cc1cc(/C=C2\Sc3ccccc3N2C)cc(C)[n+]1N1CCN(C)CC1,0.3,72.9*,0.0,21.9
COc1cc(NS(=O)(=O)c2cc([N+](=O)[O-])ccc2C)ccc1C,0.6,3.4,0.0,-4.2
COc1cccc(N2C(=O)NC(=O)/C(=C/c3ccc([N+](=O)[O-])o3)C2=O)c1,-1.6,-7.3,0.2,66.6*
CCOc1cc(/C=C(/C#N)C(=O)Nc2ccc(O)cc2)ccc1OC,-0.4,43.8*,0.0,8.4
CCC(C)NC(=O)c1cnn2c(C(F)F)cc(-c3ccc(C)cc3)nc12 (configuration not stated),3.0,-4.1,0.5,-5.6
Cc1ccc(NC(=O)CSc2nnc(C)s2)c(C)c1,-0.4,-11.2,0.0,-2.6
CC(C)(C)OC(=O)COc1ccc(/C=N/NC(=O)CSc2ncccn2)cc1,0.3,-47.2,0.0,-5.3
OCc1ccc(-c2cnc3ccc(NC4CCC(O)CC4)nn23)cc1 (configuration not stated),1.7,51.3*,0.0,9.3
CCCNc1ccc2ncc(-c3cccc(NC(C)=O)c3)n2n1,0.5,56.0*,0.7,6.3
Nc1ccc(-c2cnn3c(NCc4ccc5c(c4)OCO5)ccnc23)cc1,-0.9,-65.9,2.5*,6.8
CCc1ccc(NC(=O)CSc2nc3c(c(=O)n2CCOC)SC(C)C3)cc1 (configuration not stated),0.2,-26.0,-0.1,8.1
CC(Oc1ccc(Br)cc1Cl)C(=O)Nc1ccncc1 (configuration not stated),4.1,47.6*,-0.1,-3.4
COc1ccc(CNc2cc(C)nc(Nc3ccc(N4CCOCC4)cc3)n2)cc1,2.0,37.2*,-0.3,8.2
COc1cc(OC)c(CN2CCc3nnc(CNC(=O)C4CCOC4)n3CC2)c(OC)c1 (configuration not stated),-0.1,-3.4,0.3,-33.9
SMILES,GPR151 ag,TEAD-YAP inh,FBW7 activator,MITF inh
COc1cc(Nc2nc(N3CCCC3CO)nc3c2ncn3-c2ccsc2)cc(OC)c1OC (configuration not stated),-0.6,18.0,-0.4,20.4
Cc1ccccc1OCCCn1cc(C=C2C(=O)N(C)C(=O)N(C)C2=O)c2ccccc21,-1.5,34.4*,-0.1,-6.7
O=C(O)C1CCCCC1C(=O)N1CCN(c2ccc([N+](=O)[O-])cc2)CC1 (configuration not stated),0.8,0.4,-0.1,11.7
COc1cc(/C=C2\C(=O)N(c3cccc(C(=O)O)c3)N=C2C)c(Br)cc1O,-1.2,-0.1,-1.1,62.3*
CC(C)(C)c1nnc(N/N=C/c2ccc(O)cc2)[nH]c1=O,2.2,13.6,-0.1,3.3
Nc1c(C(=O)Nc2ccc(F)cc2)nnn1Cc1cccc(Cl)c1,0.5,32.7*,0.0,10.8
Cc1ccccc1-n1c(SCC(=O)C(C)(C)C)nc2c(sc(=S)n2-c2ccccc2C)c1=O,1.4,-2.8,-0.1,3.9
c1ccc(-n2ncc3c(Nc4cccc5c4CCCC5)ncnc32)cc1,3.9,-1.3,-0.1,4.6
COc1ccc(NC(=O)CSc2ccc3nnc(-c4cccs4)n3n2)cc1,-1.1,7.5,0.3,12.0
COc1cc(CC2(CCC(=O)NCC(C)Oc3cccnc3)CCC(=O)N2)ccc1F (configuration not stated),0.0,-3.6,2.1*,16.8
Cc1nc(SCC(=O)NC2CCCCC2)c(C#N)c(C)c1Cl,1.5,8.1,0.1,-11.6
Nc1ccccc1NC1=CC(=O)CC(c2cccs2)C1 (configuration not stated),1.3,-46.4,-0.3,-13.8
COC(=O)Nc1ccc(S(=O)(=O)N2CCN(S(=O)(=O)c3ccc(NC(=O)OC)cc3)CC2)cc1,0.4,-2.5,0.2,-0.4
Cc1nc2ccccn2c1-c1csc(Nc2ccc(S(N)(=O)=O)cc2)n1,0.2,-2.7,0.0,5.0
COc1ccc(S(=O)(=O)/N=C2/C=C(Nc3ccccc3)C(=O)c3ccccc32)cc1,-0.8,-10.6,-0.2,27.6
COc1ccc(N(/C=C2\Sc3ccccc3C2=O)C(=O)c2ccc(C)cc2)cc1,-8.8,41.3*,-0.4,-6.7
COc1ccccc1N1CCN(CC(O)COc2cccc3ccccc23)CC1 (configuration not stated),-0.3,38.4*!,0.2,12.5
Cc1cccc(Nc2nc3nonc3nc2Nc2ccccc2I)c1,1.2,86.5*,-0.1,9.9
CSc1ccc(C(=O)OCc2c(C)noc2C)cc1[N+](=O)[O-],-1.1,0.4,-0.2,-3.4
CCCCOc1ccc(-c2cc(C(=O)NN)c3ccccc3n2)cc1,-0.1,-2.0,0.2,0.1
Cc1ccc(C)c(CN2CCN3C(=O)[C@H](CO)NC(=O)[C@H]3C2)c1,-0.1,1.3,-0.4,-11.4
CCOc1ccc(N(CC)S(=O)(=O)c2ccc3c(c2)oc(=O)n3C)cc1,2.1,47.8*,0.0,15.5
CCOC(=O)C(C)Oc1ccc2cc(-c3ccccc3)c(=O)oc2c1 (configuration not stated),-4.2,18.2,2.3*,-3.8
COc1ccc(-c2cccc3cnc(NC4CCC(C(=O)N5CCCC5)CC4)nc23)cc1F (configuration not stated),-2.5,82.9*!,1.7,8.7
CC1(c2cccc(F)c2)C(=O)Nc2ccccc21 (configuration not stated),-1.6,6.9,-0.2,-7.2
SMILES,GPR151 ag,TEAD-YAP inh,FBW7 activator,MITF inh
CC(=O)N1CCc2c(sc(NC(=O)Cc3cccc4ccccc34)c2C#N)C1,-0.3,54.0*,-0.1,-3.4
O=C(N1CCCCCC1)N1c2ccccc2C=Cc2ccccc21,0.1,35.9*,-0.1,5.5
Cn1c(NCc2ccncc2)nc2ccccc21,0.0,-4.4,0.0,-22.3
Cc1noc(C)c1CN1C(=O)C(F)(F)Oc2ccc([N+](=O)[O-])cc21,0.6,1.6,-0.1,7.8
COc1cccc2sc(=NC(=O)c3nc4ccccc4s3)n(C)c12,-0.2,70.9*,-0.1,-5.3
O=C(c1cc2n(n1)C(C(F)(F)F)CC(c1ccc3c(c1)OCO3)N2)N1CCN(c2cccc(Cl)c2)CC1 (configuration not stated),0.2,-5.8,3.7*,19.2
O=S(=O)(c1ccc(-c2csc(N3N=C(c4ccccc4)CC3c3ccccc3)n2)cc1)N1CCCC1 (configuration not stated),-0.9,2.4,0.4,8.7
C/C(=C\c1ccco1)CN1CCc2nnc(CNC(=O)CCc3cccnc3)n2CC1,-1.9,-1.0,0.1,17.8
O=C(Nc1n[nH]c(NC(=O)c2ccc(F)cc2)n1)c1ccc(F)cc1,-1.0,1.4,-0.3,3.2
